# TDP1 cell CPT: DT40-hTDP1 cell growth loss with CPT | AID 686979 | chicken DT40 Tdp1-/-;hTDP1 cells + 20 nM CPT, ATP luminescence, 48 h | hit rate 12% among 420,000 | Potency, µM (top dose mostly 46.2 µM), inactives show at the top dose activity change, negative = growth inhibition, usual class: inhibitors; also: potency is read from the fitted curve at half-maximal effect; nearly all actives have a fitted effect of over 55% in size
#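 Chicken DT40 Tdp1-/- cells complemented with human TDP1, 400 cells/well, exposed to compounds plus 20 nM camptothecin for at least 48 h at 37 C; viability read as ATP content by CellTiter-Glo luminescence.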
# HT1080NT lethal: kills 2HG-producing HT-1080-NT fibrosarcoma cells; hit rate 1.6% among 360,000; Potency, µM (doses to about 46.1 µM), inactives show at the highest dose activity, negative = less viability, hits mostly cytotoxic; HT-1080-NT fibrosarcoma viability, CellTiter-Glo ATP luminescence, 48 h;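 also: NT is the 2HG producing partner of a matched IDH1 knockdown line; potency is read from the fitted curve at half-maximal effect; 0% = DMSO-treated cells and -100% = media-only wells without cells; nearly all actives have a fitted effect of over 55% in size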
#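 HT-1080-NT; 750 cells/well; 5% FBS RPMI; 48 h compound, 37 degrees C; CellTiter-Glo luminescence; curve fitting and curve-class assignment.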
# TDP1 cell noCPT: qHTS for Inhibitors of human tyrosyl-DNA phosphodiesterase 1 (TDP1): qHTS in cells in absence of CPT; DT40 Tdp1-/- hTDP1 cells, no CPT, ATP luminescence, 48 h; Potency, µM (doses to about 46.2 µM), without a hit: at the highest dose activity change, negative = growth inhibition, usual class: inhibitors; hit rate 15% among 420,000; AID 686978, 2013; also: potency is read from the fitted curve at half-maximal effect; nearly all actives have a fitted effect of over 55% in size
#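 Readout: luminescence from CellTiter-Glo after 30 min in the dark at RT. Cells: DT40 Tdp1-/- with stable hTDP1, 400/well. Exposure: compounds alone, ≥48 hr, 37 °C.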
# IL-1B inflam inh: inhibitors of inflammasome signaling (IL-1 beta secretion). hit rate 4.7% among 360,000. AID 743279. THP-1 LPS/ATP IL-1B secretion, AlphaLISA, 16 h; active compounds read low. activity change, % at 57.5 µM; in the data active = activity change below about -50%; inconclusive = mostly about -30% to -49%
#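 THP-1 cells pretreated 1 hr with compounds (up to 57.5 uM final), then stimulated with LPS (250 ng/mL final) plus ATP (1.25 mM final); secreted IL-1B measured by AlphaLISA after 16 hr, decreased signal indicating inhibition.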
# uPA generation: cell surface uPA generation inhibition | cell surface uPA generation assay, qHTS | Potency, µM (doses to about 38.3 µM), inactives show at the top dose activity change, negative = inhibition, most hits filed as inhibitors | hit rate 0.31% among 330,000 | AID 540303; active = well fitted inhibition curve with a large enough effect; inconclusive = small, poorly fitted or top-dose-only effect; inactive = no such curve, though single readings can be large or run the other way; tested in mouse RAW 264.7 cells; also: potency is read from the fitted curve at half-maximal effect; nearly all actives have a fitted effect of over 55% in size
# HT1080 IDH1KD tx: kills HT-1080 cells with IDH1 knockdown | HT-1080 IDH1 knockdown viability, ATP luminescence, 48 h | Potency, µM (titrated, usually from 46.1 µM), inactives show top-dose activity, negative = toxicity, actives largely listed as cytotoxic | hit rate 2% among 360,000 | AID 686971;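 also: potency is read from the fitted curve at half-maximal effect; 0% = DMSO wells and -100% = cell-free medium wells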
#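 In this qHTS, HT-1080 cells depleted of IDH1 are exposed for 48 h at 37 °C to compound titrations. Toxicity is scored from CellTiter-Glo luminescence, with DMSO as full viability and medium alone as none.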
# Numbers without * were called inactive; ? = inconclusive; · = not tested or not shown; [ ] = dose if it differs, or a comment. Shown are actives, neighbours in structure and some others; about 19% of the full set was active somewhere. Unless noted, calls follow the shape of the dose curve; as a rule, active = well fitted curve in the direction sought with a large enough effect; inconclusive = small, poorly fitted or top-dose-only effect, or another doubt; inactive = no such curve, though single readings can be large; an effect the other way counts as inactive or inconclusive. Unless noted, % is scaled to controls: 0 for no effect and ±100 for the full control effect.
SMILES,TDP1 cell CPT,HT1080NT lethal,TDP1 cell noCPT,IL-1B inflam inh,uPA generation,HT1080 IDH1KD tx
Oc1ccccc1N1CCN(Cc2ncc(-c3ccccc3)o2)CC1,6.1%,-20.1%,-10.0%,-52.8*,-4.1%,-14.1%
CN(CC(=O)NCc1ccco1)S(=O)(=O)c1ccc(F)cc1,-1.4%,4.6%,4.7%,3.3,1.1%,4.2%
Cc1c(NC(=O)c2cccc(NC(=O)C(C)Oc3ccccc3)c2)c(=O)n(-c2ccccc2)n1C (stereo not given),?,4.2%,?,31.9,·,-2.8%
C[C@H](CO)N1C[C@H](C)[C@@H](CN(C)Cc2ccc(C(=O)Nc3ccccc3N)cc2)Oc2c(NC(=O)C3CCCCC3)cccc2C1=O,14.6µM*,-9.7%,14.6µM*,-22.2,?,-0.6%
COc1ccccc1P(=O)(Cc1ccccc1)c1ccccc1 (stereo not given),-28.0%,4.9%,?,7.4,-2.2%,9.4%
O=C(CCn1c(=O)oc2ccccc21)Nc1ccccc1,12.4%,11.2%,-15.4%,-10.7,4.6%,1.4%
CCCCN(CC)CCNC(=O)c1cc2c(=O)[nH]c3ccc(C)cc3c2s1,?,16.4µM*,?,-99.7*,-1.7%,18.4µM*
Cc1oc2ncnc(N3CCCCC3)c2c1C(=O)Nc1cccc(Cl)c1C,16.4µM*,·,14.6µM*,·,·,·
CCOC(=O)CSc1cc(C)c(C#N)c2nc3ccccc3n12,?,-0.4%,23.1µM*,18.1,1.2%,6.0%
NS(=O)(=O)c1ccc(CCNC(=O)c2cc(-c3ccccn3)nc3ccc(Br)cc23)cc1,?,?,?,70.1,-3.0%,-19.1%
O=C(O)c1ccc(Sc2nnc(-c3cccc(Br)c3)o2)c([N+](=O)[O-])c1,3.7%,16.1%,2.1%,9.2,-13.2%,0.1%
Cc1ccc(CNc2oc(-c3ccco3)nc2C#N)cc1,17.8%,2.5%,?,9.7,-5.3%,-0.3%
CC(=O)c1ccc(NC(=O)Nc2ccc([N+](=O)[O-])cc2)cc1,2.9%,17.6%,0.4%,14.3,0.0%,14.3%
COc1cccc(S(=O)(=O)N2CCN(Cc3ccc4c(c3)OCO4)CC2)c1,5.4%,0.1%,-12.0%,0.0,12.9%,5.7%
O=C1S/C(=C/c2ccc(N3CCOCC3)o2)C(=O)N1Cc1ccc(F)cc1,?,13.8%,?,-22.1,-0.4%,8.8%
Cc1nn(C(C)C(=O)c2cccc(Cl)c2)c(C)c1[N+](=O)[O-] (stereo not given),12.5%,-3.8%,-1.6%,26.5,-6.5%,-11.0%
O=C(N/N=C\c1ccc([N+](=O)[O-])s1)c1cncc(Br)c1,5.17µM*,?,3.26µM*,-58.2*,?,6.51µM*
O=C(Nc1ccc(F)cc1)N1CCC(c2nc3c(nnn3Cc3ccccc3Cl)c(=O)[nH]2)CC1,?,-27.6%,?,-73.8*,2.5%,-29.5%
CSC(=Nc1ccccc1)C(C#N)c1nc2ccccc2[nH]1 (stereo not given),-4.2%,-2.3%,-12.1%,5.2,-3.6%,-11.6%
CC(=O)NC(c1cccc(F)c1)c1nc(/C=C/c2ccccc2)cs1 (stereo not given),?,-8.6%,-38.4%,-16.1,·,0.1%
O=C(/C=C/c1ccccc1)NCCc1ccccc1,9.2µM*,0.7%,11.6µM*,11.9,?,15.7%
CCOC(=O)c1[nH]c(C)c(C(=O)Nc2ccccc2C)c1C,1.64µM*,5.8µM*,1.46µM*,-5.1,?,2.31µM*
CCOc1ncccc1C(=O)NCc1ccc(OC)cc1,16.4µM*,?,14.6µM*,7.7,·,8.91µM*
CN(CC(=O)Nc1cccc(F)c1)CC(=O)Nc1cccc(S(=O)(=O)N2CCCCCC2)c1,16.4µM*,-12.0%,16.4µM*,?,-12.4%,-11.8%
O=c1[nH]c(Cc2ccccc2)nc2scc(-c3ccccc3)c12,?,14.4%,?,-5.2,8.4%,8.9%
SMILES,TDP1 cell CPT,HT1080NT lethal,TDP1 cell noCPT,IL-1B inflam inh,uPA generation,HT1080 IDH1KD tx
O=S(=O)(c1ccccc1)N1N=C(c2cccs2)CC1c1ccc(F)cc1 (stereo not given),?,16.3%,?,-2.6,3.3%,4.3%
COCCCn1cc(CN(C)C2CN(Cc3cn(CCCOC)nn3)S(=O)(=O)C2)nn1 (stereo not given),-11.3%,-0.5%,-17.1%,2.2,·,1.6%
Cc1ccc(C(=O)NC(=S)Nc2cccc3nsnc23)cc1,-15.0%,0.7%,-19.0%,23.0,8.2%,1.9%
COc1cc(-c2noc(-c3ccc(N(C)C)c([N+](=O)[O-])c3)n2)cc(OC)c1OC,20.6µM*,·,25.9µM*,·,·,·
Cn1nccc1C(=O)Nc1ccc2c(c1)OCO2,1.5%,-3.1%,4.2%,-15.9,-4.8%,-4.2%
CCN(CC)c1ccc2cc(C(=O)c3cccs3)c(=O)oc2c1,18.4µM*,-0.8%,?,-52.0*,·,-3.9%
COc1cc(OC)cc(C(=O)Nc2ccccc2-c2nc3ccccc3s2)c1,10.3µM*,·,5.8µM*,·,·,·
Cc1ccc(CN2CCN(/N=C/c3ccc(O)c(O)c3)CC2)cc1,7.31µM*,-18.2%,4.11µM*,5.9,?,-15.0%
CCc1c(-c2ccccc2F)ncn1Cc1cccc(-c2ccccc2)c1,2.59µM*,16.4µM*,2.59µM*,2.7,·,8.2µM*
OC1CCCN(c2c3c(nc4cc(-c5cccc(Cl)c5)nn24)CCC3)C1 (stereo not given),18.4µM*,?,?,-101.7*,5.7%,-17.9%
O=c1c2cc(N3CCOCC3)ccc2[nH]c(=S)n1Cc1cccc(Cl)c1,20.6µM*,?,?,20.6,2.1%,?
Cc1noc(NC(=O)c2c(-c3c(Cl)cccc3Cl)noc2C)c1[N+](=O)[O-],?,-10.6%,?,3.8,-3.1%,-7.5%
O=C(CN(c1ccccc1Cl)S(=O)(=O)c1ccccc1)NCc1ccccc1,?,-3.2%,-9.1%,-10.5,5.8%,2.6%
COC(=O)[C@]12CCCCC=C1N(Cc1ccc3c(c1)OCO3)C(=O)[C@H](CC(=O)NCc1cccc3ccccc13)C2,?,?,?,-11.1,·,-19.0%
CCN(CC)C(=O)c1sc2c(c1C)c(=O)n(-c1ccc(Cl)c(Cl)c1)c(=O)n2Cc1cc(=O)n2ccccc2n1,-12.7%,·,?,·,·,·
NC(=O)NS(=O)(=O)c1ccc(N)cc1,-3.8%,·,2.1%,·,·,·
CCSC1=NC(C)(C)C=C(/C=C/c2ccc(Cl)cc2Cl)N1,?,16.4µM*,16.4µM*,-93.4*,-10.0%,?

# High-throughput results: PubChem BioAssay, National Center for Advancing Translational Sciences (NCATS)
